Measurements taken from PubChem BioAssay (EPA / NIEHS).
Activity calls are given as the source filed them. The calls were made as follows: active = hit-call score of the fitted dose curve at least 0.9, where 1 is the maximum; inactive = score below 0.9.

Legend:
[1] = ATG_E_Box_CIS: Attagene CIS-FACTORIAL HepG2 Assay for human Enhancer Box (E-box) (AID 2282936); conditions: HepG2 E-box cis-reporter transcription, actives raise or lower the signal
Method in brief: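 E-box-driven reporter transcripts measured in transiently transfected HepG2 after 24 h exposure: RNA reverse-transcribed, PCR-amplified, fluorescently labelled, digested and resolved by capillary electrophoresis. Gain or loss relative to DMSO.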

[2] = ATG_M_61_CIS: Attagene CIS-FACTORIAL HepG2 Assay for M61 Transcription Factor (Internal Marker) (AID 2282937); conditions: HepG2 Attagene CIS-FACTORIAL M61 internal marker reporter; actives raise or lower the signal
Method in brief: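 Human liver HepG2, transient MRTU transfection (cis promoter elements), 24 h compound. Total RNA → oligo(dT) RT → PCR → FAM label → HpaI → CE. Internal background marker; bidirectional fitting, DMSO = baseline.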

[3] = ATG_EGR_CIS: Attagene CIS-FACTORIAL HepG2 Assay for human Early Growth Response 1 (EGR1) (AID 2282938); conditions: HepG2 Attagene CIS-FACTORIAL EGR reporter mRNA; actives raise or lower the signal
Method in brief: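 Transient transfection of human HepG2 with multiple cis-regulated reporter units, chemical exposure 24 h, total RNA isolated. Reverse transcription, PCR, fluorescent labelling and capillary electrophoresis quantify reporter transcripts; activity fitted bidirectionally against DMSO.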

[4] = ATG_M_19_CIS: Attagene CIS-FACTORIAL HepG2 Assay for M19 Transcription Factor (Internal Marker) (AID 2282939); conditions: HepG2 Attagene CIS-FACTORIAL M19 internal marker reporter; actives raise or lower the signal
Method in brief: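 HepG2 cells transiently transfected with cis-regulated multiplexed reporter units, dosed 24 h. Reporter mRNA quantified by RT-PCR and capillary electrophoresis; internal background marker fitted bidirectionally versus DMSO.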

[5] = ATG_ERE_CIS: Attagene CIS-FACTORIAL HepG2 Assay for Estrogen Response Element (ERE) (AID 2282940); conditions: HepG2 ERE cis-reporter, Attagene RNA transcript; actives raise or lower the signal
Method in brief: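 HepG2 cells transiently transfected with multiplexed cis-element reporter units, measuring endogenous transcription factor activity; ERE reporter mRNA quantified after 24 h exposure by RT-PCR, fluorescent labelling, HpaI digestion and capillary electrophoresis. Bidirectional change versus DMSO.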

[6] = ATG_Ets_CIS: Attagene CIS-FACTORIAL HepG2 Assay for human Erythroblast Transformation Specific (ETS) (AID 2282941); conditions: HepG2 ETS cis-reporter transcription, actives raise or lower the signal
Method in brief: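 Multiplexed reporter transcript profiling: HepG2, 24 h treatment, total RNA to cDNA, PCR, 6-FAM labelling, HpaI cut, capillary electrophoresis. Gain- or loss-of-signal fitted against DMSO.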

[7] = target: Hepatocyte nuclear factor 3-beta (Homo sapiens) (UniProt Q9Y261); assay: ATG_FoxA2_CIS: Attagene CIS-FACTORIAL HepG2 Assay for human Forkhead box A2 (FOXA2) (AID 2282942); conditions: HepG2 cis-reporter transcription factor activity, 24 h; actives raise or lower the signal
Sequence of Hepatocyte nuclear factor 3-beta (Homo sapiens) (Q9Y261 whole entry, looked up): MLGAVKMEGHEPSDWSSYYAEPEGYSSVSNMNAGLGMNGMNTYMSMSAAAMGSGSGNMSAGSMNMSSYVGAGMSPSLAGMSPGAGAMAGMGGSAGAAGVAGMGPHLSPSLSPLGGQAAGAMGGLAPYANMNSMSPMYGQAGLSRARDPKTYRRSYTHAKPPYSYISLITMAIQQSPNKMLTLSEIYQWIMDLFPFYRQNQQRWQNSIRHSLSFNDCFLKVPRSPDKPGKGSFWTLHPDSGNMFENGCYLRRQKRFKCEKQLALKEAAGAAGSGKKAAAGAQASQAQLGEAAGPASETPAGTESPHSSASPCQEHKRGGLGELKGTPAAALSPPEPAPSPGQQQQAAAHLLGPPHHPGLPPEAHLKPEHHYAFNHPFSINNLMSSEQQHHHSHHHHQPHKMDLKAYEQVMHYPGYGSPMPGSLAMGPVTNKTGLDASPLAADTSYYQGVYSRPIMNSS
Method in brief: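 Transient MRTU transfection of HepG2 liver cells; 24 h treatment; total RNA → oligo(dT) RT → PCR → FAM primer extension → HpaI cut → CE. Bidirectional fit vs DMSO.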

[8] = ATG_FoxO_CIS: Attagene CIS-FACTORIAL HepG2 Assay for human Forkhead box O (FoxO) (AID 2282943); conditions: HepG2 Attagene cis-reporter, FoxO element, mRNA; actives raise or lower the signal
Method in brief: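 Human hepatoma HepG2 cells carry transiently introduced reporter transcription units controlled by cis promoter elements. Chemical treatment lasted 24 h, and mRNA signal was compared with DMSO.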

[9] = ATG_GATA_CIS: Attagene CIS-FACTORIAL HepG2 Assay for human GATA Binding Protein (AID 2282944); conditions: HepG2 GATA cis-element reporter, Attagene multiplex mRNA; actives raise or lower the signal
Method in brief: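 HepG2 cells transiently transfected with multiplexed cis-element reporter units measure endogenous GATA activity; after 24 h compound exposure, reporter mRNA quantified by RT-PCR and capillary electrophoresis. Changes fitted in both directions vs DMSO.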

[10] = ATG_GLI_CIS: Attagene CIS-FACTORIAL HepG2 Assay for human Zinc Finger Protein GLI1 (AID 2282945); conditions: HepG2, Attagene cis-factorial reporter mRNA, GLI element; actives raise or lower the signal
Method in brief: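 Bidirectional curve fits relative to DMSO, using reporter mRNA levels from RT-PCR plus capillary electrophoresis. Cells were HepG2 transiently carrying cis-regulated reporter constructs, harvested 24 h after dosing.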

[11] = target: Bile acid receptor (Homo sapiens) (UniProt Q96RI1); assay: ATG_IR1_CIS: Attagene CIS-FACTORIAL HepG2 Assay for human Nuclear Receptor Subfamily 1 Group H Member 4 (NR1H4), IR1 submotif (AID 2282946); conditions: IR1 reporter transcription, actives raise or lower the signal
Sequence of Bile acid receptor (Homo sapiens) (Q96RI1 whole entry, looked up): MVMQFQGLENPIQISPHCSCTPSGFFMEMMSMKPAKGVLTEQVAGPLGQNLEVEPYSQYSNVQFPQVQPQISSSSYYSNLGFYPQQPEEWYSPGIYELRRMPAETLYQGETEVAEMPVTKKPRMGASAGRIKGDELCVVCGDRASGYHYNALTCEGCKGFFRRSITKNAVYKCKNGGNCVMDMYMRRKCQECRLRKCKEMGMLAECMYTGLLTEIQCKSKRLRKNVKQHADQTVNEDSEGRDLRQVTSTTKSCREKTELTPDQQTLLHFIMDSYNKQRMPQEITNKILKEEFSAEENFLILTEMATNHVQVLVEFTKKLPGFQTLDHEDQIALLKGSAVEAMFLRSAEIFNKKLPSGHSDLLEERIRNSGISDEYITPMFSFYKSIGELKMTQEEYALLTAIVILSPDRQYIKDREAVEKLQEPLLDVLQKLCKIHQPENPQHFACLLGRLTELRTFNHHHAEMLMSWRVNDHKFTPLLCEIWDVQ
Method in brief: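 HepG2 cells transiently transfected with multiplexed cis-element reporter units read endogenous transcription factor activity. After 24 h compound exposure, reporter mRNA was quantified by RT-PCR, fluorescent labelling, HpaI digestion and capillary electrophoresis; bidirectional fitting versus DMSO baseline.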

[12] = ATG_GRE_CIS: Attagene CIS-FACTORIAL HepG2 Assay for human Glucocorticoid Response Elements (GRE) (AID 2282947); conditions: HepG2 GRE cis-reporter, Attagene multiplex mRNA; actives raise or lower the signal
Method in brief: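 Reporter transcripts read by RT-PCR with capillary electrophoresis fluorescence after a 24 h chemical exposure of HepG2 cells transiently transfected with multiple cis-element reporter units. Gain or loss fitted against DMSO.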

[13] = ATG_ISRE_CIS: Attagene CIS-FACTORIAL HepG2 Assay for human Interferon Regulatory Factor 1 (IRF1) binding to an Interferon-Stimulated Response Element (ISRE) (AID 2282948); conditions: HepG2 ISRE cis-reporter (Attagene), mRNA transcription readout; actives raise or lower the signal
Method in brief: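 Signal reflects induction or loss of ISRE-linked reporter mRNA in transiently transfected HepG2 cells after a 24 h treatment, detected by fluorescent RT-PCR fragments on capillary electrophoresis and normalised to DMSO.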

[14] = ATG_M_32_CIS: Attagene CIS-FACTORIAL HepG2 Assay for M32 Transcription Factor (Internal Marker) (AID 2282949); conditions: HepG2 Attagene cis-factorial M32 reporter, mRNA; actives raise or lower the signal;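 also: background control marker of the multiplexed CIS panel rather than a real target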
Method in brief: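 HepG2 human liver cells transiently transfected with cis-promoter-driven multiple reporter transcription units, dosed 24 h. Reporter mRNA quantified by RT-PCR, FAM-labelled primer extension, HpaI digest and capillary electrophoresis; bidirectional fit versus DMSO baseline.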

[15] = ATG_M_06_CIS: Attagene CIS-FACTORIAL HepG2 Assay for M06 Transcription Factor (Internal Marker) (AID 2282950); conditions: HepG2 Attagene CIS-FACTORIAL M06 internal marker reporter; actives raise or lower the signal
Method in brief: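 Internal background marker within multiplexed cis-reporter HepG2 system. Cells transiently transfected, dosed 24 h; reporter mRNA measured by RT-PCR, HpaI digestion and capillary electrophoresis. Bidirectional fit relative to DMSO.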

[16] = target: Hypoxia-inducible factor 1-alpha (Homo sapiens) (UniProt Q16665); assay: ATG_HIF1a_CIS: Attagene CIS-FACTORIAL HepG2 Assay for human Hypoxia Inducible Factor 1 (HIF1A) (AID 2282951); conditions: HepG2 Attagene cis-factorial HIF1a reporter transcription; actives raise or lower the signal
Sequence of Hypoxia-inducible factor 1-alpha (Homo sapiens) (Q16665 whole entry, looked up, the tested form may be a part): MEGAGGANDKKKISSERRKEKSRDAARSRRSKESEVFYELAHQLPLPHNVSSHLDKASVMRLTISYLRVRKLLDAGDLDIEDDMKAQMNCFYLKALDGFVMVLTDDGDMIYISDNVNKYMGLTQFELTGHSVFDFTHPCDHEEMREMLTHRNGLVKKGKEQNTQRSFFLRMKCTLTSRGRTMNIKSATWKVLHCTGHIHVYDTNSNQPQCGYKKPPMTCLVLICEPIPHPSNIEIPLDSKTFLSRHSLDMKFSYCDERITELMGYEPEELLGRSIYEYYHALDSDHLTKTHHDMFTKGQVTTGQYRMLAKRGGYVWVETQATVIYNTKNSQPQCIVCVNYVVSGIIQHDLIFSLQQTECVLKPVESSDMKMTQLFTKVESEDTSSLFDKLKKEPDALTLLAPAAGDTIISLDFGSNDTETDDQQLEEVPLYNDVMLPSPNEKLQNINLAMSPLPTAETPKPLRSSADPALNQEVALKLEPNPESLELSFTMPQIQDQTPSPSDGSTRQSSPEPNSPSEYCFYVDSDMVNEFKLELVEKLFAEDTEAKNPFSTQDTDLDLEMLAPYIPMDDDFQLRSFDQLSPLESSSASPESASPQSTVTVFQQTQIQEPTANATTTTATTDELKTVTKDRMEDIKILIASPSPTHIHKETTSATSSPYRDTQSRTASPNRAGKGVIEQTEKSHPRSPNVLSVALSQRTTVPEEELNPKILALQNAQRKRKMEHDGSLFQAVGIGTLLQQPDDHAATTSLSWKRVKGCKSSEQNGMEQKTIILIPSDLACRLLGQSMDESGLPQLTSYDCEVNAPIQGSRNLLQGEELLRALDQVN
Method in brief: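 Transient MRTU transfection of human HepG2 liver cells, 24 h compound treatment, then total RNA isolation, oligo(dT) reverse transcription, PCR amplification, fluorescent labelling and capillary electrophoresis of reporter fragments. Gain or loss relative to DMSO.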

[17] = target: Hepatocyte nuclear factor 6 (Homo sapiens) (UniProt Q9UBC0); assay: ATG_HNF6_CIS: Attagene CIS-FACTORIAL HepG2 Assay for human Hepatocyte Nuclear Factor 6 (HNF6) (AID 2282952); conditions: HepG2 Attagene cis-factorial HNF6 reporter transcription; actives raise or lower the signal
Sequence of Hepatocyte nuclear factor 6 (Homo sapiens) (Q9UBC0 whole entry, looked up): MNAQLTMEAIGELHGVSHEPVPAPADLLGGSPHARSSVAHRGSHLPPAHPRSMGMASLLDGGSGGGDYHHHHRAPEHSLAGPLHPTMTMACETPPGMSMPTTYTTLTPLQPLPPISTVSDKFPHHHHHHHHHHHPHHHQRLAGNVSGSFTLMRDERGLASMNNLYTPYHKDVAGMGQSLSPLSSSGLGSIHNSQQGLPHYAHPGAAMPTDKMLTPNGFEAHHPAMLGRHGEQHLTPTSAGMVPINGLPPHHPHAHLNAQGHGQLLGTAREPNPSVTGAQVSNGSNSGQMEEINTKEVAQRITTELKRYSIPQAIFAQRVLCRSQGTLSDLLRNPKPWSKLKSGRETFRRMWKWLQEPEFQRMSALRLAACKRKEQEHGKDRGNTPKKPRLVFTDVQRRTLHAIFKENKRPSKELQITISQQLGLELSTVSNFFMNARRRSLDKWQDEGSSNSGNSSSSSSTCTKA
Method in brief: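 Endogenous factor activity read in transiently transfected HepG2 via promoter-regulated reporter transcripts. RNA harvested 24 h post-dosing, reverse-transcribed, PCR-amplified, FAM-labelled, HpaI-digested and resolved by capillary electrophoresis; fitted in both directions against DMSO.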

[18] = target: Heat shock factor protein 1 (Homo sapiens) (UniProt Q00613); assay: ATG_HSE_CIS: Attagene CIS-FACTORIAL HepG2 Assay for human Heat Shock Transcription Factor 1 (HSE) (AID 2282953); conditions: HepG2 HSE cis-reporter, Attagene RNA transcription; actives raise or lower the signal
Sequence of Heat shock factor protein 1 (Homo sapiens) (Q00613 whole entry, looked up): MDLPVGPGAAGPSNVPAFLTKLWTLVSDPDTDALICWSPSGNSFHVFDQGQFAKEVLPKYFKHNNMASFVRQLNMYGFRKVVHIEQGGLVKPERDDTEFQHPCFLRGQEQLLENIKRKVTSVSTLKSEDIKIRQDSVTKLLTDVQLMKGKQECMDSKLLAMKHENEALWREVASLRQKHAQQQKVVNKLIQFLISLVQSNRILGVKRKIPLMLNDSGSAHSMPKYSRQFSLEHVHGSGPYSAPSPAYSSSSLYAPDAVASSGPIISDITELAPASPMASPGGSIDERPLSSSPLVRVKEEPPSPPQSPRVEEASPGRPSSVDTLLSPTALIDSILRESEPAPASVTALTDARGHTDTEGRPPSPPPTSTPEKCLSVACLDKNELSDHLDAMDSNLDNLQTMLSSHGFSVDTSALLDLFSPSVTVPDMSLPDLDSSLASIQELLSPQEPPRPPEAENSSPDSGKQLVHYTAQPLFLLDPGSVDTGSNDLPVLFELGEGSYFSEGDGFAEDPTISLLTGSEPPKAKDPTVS
Method in brief: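 HepG2 cells transfected with cis-promoter reporter units sensing endogenous transcription factor activity; reporter mRNA quantified 24 h post-dose by RT-PCR and capillary electrophoresis of 6-FAM-labelled products. Bidirectional fitting against DMSO.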

[19] = ATG_MRE_CIS: Attagene CIS-FACTORIAL HepG2 Assay for human Metal Responsive Element (MRE) (AID 2282954); conditions: HepG2 MRE cis-reporter transcription, Attagene multiplex; actives raise or lower the signal
Method in brief: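 Endogenous MRE-dependent transcription read as reporter mRNA in transiently transfected human HepG2 cells at 24 h. RNA reverse-transcribed, PCR-amplified, labelled and resolved by capillary electrophoresis; gain or loss relative to DMSO.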

[20] = ATG_PBREM_CIS: Attagene CIS-FACTORIAL HepG2 Assay for human Phenobarbital-responsive Enhancer Module (PBREM) (AID 2282955); conditions: HepG2 PBREM cis-reporter, Attagene multiplexed transcription; actives raise or lower the signal
Method in brief: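 Endogenous transcription factors in human liver HepG2 cells drive a PBREM cis-element reporter, whose transcript level after 24 h treatment is quantified by RT-PCR with capillary electrophoresis; activity fitted in both directions against DMSO.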

Measured: outcome

OCCN1CCNCC1
inactive: all assays above

CCc1c(C)cc(N)c(CC)c1N
not listed: [16]
inactive: all other assays above

c1ccc2sc(SN(C3CCCCC3)C3CCCCC3)nc2c1
not listed: [12]
inactive: all other assays above

O=P(c1ccccc1)(c1ccccc1)c1ccccc1
not listed: [12] | [14]
inactive: all other assays above

O=Cc1ccc(F)cc1
not listed: [15] | [20]
inactive: all other assays above

CC(=O)C=CC1=C(C)CCCC1(C)C
not listed: [12] | [14] | [20]
inactive: all other assays above

CCC(O)CO (centres undefined)
inactive: all assays above

OCc1cccnc1
not listed: [15] | [16]
inactive: all other assays above
